Measurements from PubChem BioAssay (EPA / NIEHS).
Some compounds were tested as several samples or in several runs, with calls that do not always agree. The source made the active and inactive calls. Rule for the calls: active = hit-call score of the fitted dose curve at least 0.9, where 1 is the maximum; inactive = score below 0.9.

The molecules below were run on Collagen I, COL1A1 (gene 1277) (assay: BSK_hDFCGF_CollagenI: BioMAP Diversity Plus: hDFCGF Assay for Collagen I Biomarker Activity (AID 2284250)). Details: primary human foreskin fibroblasts.
Description: BSK_hDFCGF is a cell-based, multiplexed-readout assay that uses foreskin fibroblast, a human skin primary cell, with measurements taken at 24 hours after chemical dosing in a 96-well plate.BSK_hDFCGF_CollagenI is an assay component measured in the BSK_hDFCGF assay. It measures Collagen I antibody related to regulation of gene protein expression using ELISA technology.Data from the assay component BSK_hDFCGF_CollagenI was analyzed at the endpoint, BSK_hDFCGF_CollagenI, in the positive analysis fitting direction relative to DMSO as the negative control and baseline of activity. Using a type of binding reporter, gain or loss-of-signal activity can be used to understand protein changes. To generalize the intended target to other relatable targets, this assay endpoint is annotated to the 'cell adhesion molecules' intended target family, where the subfamily is 'collagen'.
The levels of cell surface (or secreted, indicated by the prefix "s") biomarker endpoints were measured by ELISA. Overt cytotoxicity to cells in confluent adherent cultures (all systems other than the BT system) was assessed by measuring total protein levels using sulforhodamine B (SRB) staining in parallel cultures at the time of biomarker measurements, indicated as SRB endpoints. For proliferation assays for adherent cell types, individual cell types are cultured at sub-confluence and relative cell numbers quantified by SRB staining at time points optimized for each system (48 h: 3C and CASM3C systems; 72 h: BT and HDF3CGF systems; 96 h: SAg system). SRB was performed by staining cells with 0.1% SRB after fixation with 10% TCA and reading wells at 560 nm.Viability and proliferation of PBMC (T cells) was quantified by Alamar Blue reduction for the SAg and BT systems. For PBMC viability (referred to as PBMC Cytotoxicity within the assay endpoint names), cells were plated (75,000/well in a 96-well plate) and then chemical samples added for 1 h before addition of activators, SEB and TSST-1 (20 ng/mL final concentration each). Cells were incubated for 90 h. Then, Alamar Blue (20 uL/well) (Invitrogen, Cat DAL1100) was added for 6 h, and the plates were read with a fluorescence microplate reader at 546/580 nm (excitation/emission). For PBMC proliferation, cells were plated and activated as above but incubated for only 16 h prior to addition of Alamar Blue. Plates were read after 6 h.

Structure (SMILES)	outcome	AC50
COc1cc(CNC(=O)CCCC/C=C/C(C)C)ccc1O	inactive	–
CC[N+](CC)(CC(=O)Nc1c(C)cccc1C)Cc1ccccc1 (tested in a mixture with another compound)	inactive	–
O=[N+]([O-])c1cc(S(=O)(=O)Nc2ccccc2)ccc1Nc1ccccc1	inactive	3.86 µM (active)
COc1ccccc1Oc1c(NS(=O)(=O)c2ccc(C(C)(C)C)cc2)nc(-c2ncccn2)nc1OCCO	inactive	–
CCCCC(CC)COC(=O)C=Cc1ccc(OC)cc1 (stereo unspecified)	inactive	9.37 µM (active)
Cc1c(C(N)=O)cc([N+](=O)[O-])cc1[N+](=O)[O-]	inactive	–
CN(C)Cc1cc(C(C)(C)C)c(O)c(C(C)(C)C)c1	inactive	–
COc1ccc(C(=O)c2ccccc2O)c(O)c1	inactive	–
CC(C)C1OCCN1CCOC(=O)NCCCCCCNC(=O)OCCN1CCOC1C(C)C (stereo unspecified)	inactive	1.44 µM (active)
CCC[Si](OC(C)=O)(OC(C)=O)OC(C)=O	inactive	–
C1CN(CCOCCN2CCOCC2)CCO1	inactive	–
OC(C(F)(F)F)(C(F)(F)F)C(O)(C(F)(F)F)C(F)(F)F	inactive	30 µM (active)
